According to PubChem BioAssay (NCI):
The panel holds about 83,000 compounds, 20% with a hit somewhere; the sample as a whole holds those more often.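 Compound tested at a single concentration for 48 hours in 96-well plates; a percent growth value below 10 was scored as active.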 Unmarked numbers belong to inactive results. Activity calls are given as the source filed them.

Key:
Test in all cases: NCI-60 one-dose screen, 48 h (100 = growth as untreated, 0 = no growth, -100 = all killed)
[1] = test system: T-47D breast; details: 10 µM
[2] = test system: BT-549 breast; details: 10 µM unless noted
[3] = test system: MDA-MB-435 melanoma; details: 10 µM unless noted
[4] = test system: SW-620 colon; details: 10 µM unless noted
[5] = test system: MCF7 breast; details: 10 µM unless noted
[6] = test system: HCT-116 colon; details: 10 µM unless noted
[7] = test system: HCC-2998 colon; details: 10 µM unless noted
[8] = test system: KM12 colon; details: 10 µM unless noted

Structure (SMILES) | growth [1] | growth [2] | growth [3] | growth [4] | growth [5] | growth [6] | growth [7] | growth [8]
Clc1cccc(Cl)c1Nc1ccc2nnc(-c3ccncc3)n2n1 | 91.3% | 114% | 104% | 102% | 95.2% | 98.9% | 97.1% | 112%
COC(=O)c1c2c(c(C)[n+]([O-])c1C)C(=O)C=C(NCc1ccc(Cl)cc1)C2=O | -33.8% (active) | -23.8% (active) | -96.1% (active) | -17.3% (active) | -63.2% (active) | -19.9% (active) | -34.6% (active) | -4.32% (active)
COc1ccc(OC2=CC(=O)c3ccc(C)nc3C2=O)cc1 | 79.9% | 90.7% | 83% | 94.9% | 72.4% | 74.3% | 102% | 81.3%
O=C(N/N=C(\CS(=O)(=O)c1ccccc1)c1cc2ccccc2oc1=O)c1ccccc1 | 101% | 104% | 103% | 105% | 102% | 112% | 106% | 108%
Fc1ccccc1Nc1ccc2nnc(-c3ccncc3)n2n1 | 85.3% | 101% | 106% | 106% | 94.7% | 99.5% | 107% | 112%
CN1CCc2c(Sc3ccc(C(=O)NO)cc3)c3ccccc3n2C1 | 39.7% | 76.9% | 23.7% | 19.6% | 32.5% | 3.85% (active) | 66.5% | 53.9%
O=C1/C(=C/c2ccc(Cl)cc2)CN(Cc2cn(CCCNc3ccnc4cc(Cl)ccc34)nn2)C/C1=C\c1ccc(Cl)cc1 | -10.8% (active) | -87.6% (active) | -86.7% (active) | -75.6% (active) | -97.9% (active) | -64.4% (active) | -88% (active) | -75.1% (active)
COc1cccc(Nc2nc(NCCO)c3ccccc3n2)c1 | 75.2% | 72.9% | 72.3% | 64.5% | 76.8% | 72.1% | 87.5% | 51.2%
Cc1nc(-c2ccccc2)cc2c(O)c(C(=O)N/N=C/Cc3ccccc3)[nH]c(=O)c12 | 104% | 105% | 118% | 107% | 98.5% | 101% | 95.4% | 115%
CCOC(=O)c1cc2c(n(C)c1=O)-c1cnn(-c3ccc(OC)cc3)c1CC2 | 82.8% | 101% | 92.6% | 119% | 97.2% | 108% | 120% | 112%
Clc1ccc(Nc2nc(Nc3ccccc3)nc(Nc3ccc(-c4cc(-c5ccc(Cl)cc5)on4)cc3)n2)cc1 | 71.7% | 59.1% | 11.1% | 38.7% | 50% | 27.4% | 56.4% | 56.9%
Cn1c(=O)c(S(=O)(=O)c2ccccc2)cc2ccc3c(cnn3-c3ccc(Cl)cc3)c21 | 50.5% | 66.1% | 80.8% | 90.5% | 99.8% | 63.5% | 93.4% | 89.3%
CC1SC(c2ccc(Cl)cc2)N(CCc2cccs2)C1=O (configuration not stated) | 9.51% (active) | -39.3% (active) | -37.4% (active) | 12.4% | 2.74% (active) | -5.82% (active) | -1.78% (active) | -12% (active)
CCOC(=O)c1c(Cl)c2c(n1Cc1ccc(OC)cc1)-c1oncc1CCC2 | 83.6% | 70.4% | 101% | 71.1% | 82.3% | 62.3% | 66.9% | 96.8%
CC1(C)CC(=O)C2=C(C1)Nc1cc3c(cc1C2c1ccc(F)cc1)OCO3 (configuration not stated) | 85.3% | 110% | 102% | 104% | 90.6% | 96.7% | 102% | 99.3%
CC(C)(C)[Si](C)(C)OC1[C@@H](O[Si](C)(C)C(C)(C)C)[C@@H](CNC(=O)NC(=O)C(F)(F)F)O[C@H]1n1cnc2c(NC(=O)Nc3ccccc3)ncnc21 (some centres not stated) | 85.5% | 96% | -4.83% (active) | 71.2% | 48.3% | 57.2% | 79.3% | 24%
COc1cc2nc(N3CCC[C@H](NC4=CC(=O)c5ccccc5C4=O)C3)nc(N)c2cc1OC | -56.2% (active) | 105% | -96.1% (active) | -45.1% (active) | -77.3% (active) | -85.3% (active) | 92.9% | -39.2% (active)
Cc1ccc2c(c1)c(Sc1ccc(C(=O)NO)cc1)c1n2CN(C)CC1 | 23.4% | 54.3% | 18.9% | 7.66% (active) | 16.6% | -11.2% (active) | 14.9% | 27.7%
O=C(NCc1ccco1)C1CCN(S(=O)(=O)c2ccc(Cl)cc2)CC1 | 78% | 84.4% | -9% (active) | 38.5% | 64.7% | 70.4% | 80.3% | 37.6%
C=CC[P+](c1ccccc1)(c1ccccc1)c1ccccc1 | 16.5% | 47.5% | 32.3% | 79.7% | 27.2% | 36.7% | 51.7% | 31.3%
CCCCCCCCCCCCCCn1c2ccccc2c2c3c(c4c5cc(OC)ccc5oc4c21)C(=O)NC3=O | 104% | 101% | 103% | 104% | 102% | 105% | 107% | 102%
CCCCc1ccc(NC(=O)C(F)(F)F)cc1 | 87.1% | 87.7% | 102% | 101% | 108% | 106% | 106% | 97.3%
O=c1[nH]c(-c2ccncc2)nc2sc3c(c12)CCCCCC3 | 24.6% | 98.9% | 77.7% | 72.2% | 77.4% | 46.6% | 101% | 84.4%
COc1ccc(-c2nc3sccn3c2/C=C/C(=O)c2cc(OC)c(OC)c(OC)c2)cc1OC | 4.81% (active) | 0.662% (active) | -30.5% (active) | 10.2% | 4.93% (active) | 7.36% (active) | 40.3% | -15.2% (active)
CC(=O)Nc1ccccc1-c1n[nH]c(=O)[nH]c1=O | 97.5% | 112% | 97.9% | 96.4% | 101% | 104% | 116% | 105%
Cc1nc2cc(Nc3nc(Nc4ccc(F)cc4)nc(N4CCN(C)CC4)n3)ccc2n1Cc1ccccc1 | -10.7% (active) | -49.9% (active) | 0.19% (active) | 15.6% | 17.9% | -16.3% (active) | -14.8% (active) | 17%
FC(F)(F)Oc1ccc2c(c1)C[C@H]1C[C@@H](c3ccoc3)N2O1 | 94.8% | 112% | 88.8% | 110% | 98.6% | 107% | 97.5% | 103%
CCCN(CCC)c1ccc(/C=C/c2ccc3cc(OCC)ccc3n2)cc1 | 59.1% | 119% | 95% | 89.6% | 84.9% | 70.4% | 94.4% | 128%
COc1ccc(-c2nc(Nc3ccc(F)cc3)nc(Nc3ccc4c(c3)nc(C)n4Cc3ccccc3)n2)cc1 | 11.5% | 70.7% | 34.1% | 45.7% | 22.6% | 23.4% | 45.5% | 26%
